Sampled rows, rich in hits. Any-hit rate of the full collection: about 18%.
VDR inhibitor: vitamin D3 receptor (human) inhibition; VDR-SRC2-3 peptide fluorescence polarization, 2 h; 0.93% of 400,000 active; P11473; Potency, µM, most hits filed as inhibitors; AID 504847
Target sequence (P11473 whole entry, looked up): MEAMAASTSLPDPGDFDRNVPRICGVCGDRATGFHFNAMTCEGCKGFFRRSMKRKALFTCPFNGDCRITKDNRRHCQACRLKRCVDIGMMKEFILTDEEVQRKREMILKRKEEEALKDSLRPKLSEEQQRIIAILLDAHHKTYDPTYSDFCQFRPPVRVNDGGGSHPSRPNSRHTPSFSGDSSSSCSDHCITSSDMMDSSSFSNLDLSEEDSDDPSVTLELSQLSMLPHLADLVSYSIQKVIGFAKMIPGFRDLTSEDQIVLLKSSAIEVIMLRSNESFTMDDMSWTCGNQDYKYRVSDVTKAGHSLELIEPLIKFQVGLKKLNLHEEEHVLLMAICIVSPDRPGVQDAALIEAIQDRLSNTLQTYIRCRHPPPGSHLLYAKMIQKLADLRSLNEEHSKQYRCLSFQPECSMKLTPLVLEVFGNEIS
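Measured by FP: displacement of SRC2-3 coactivator peptide from VDR by library compounds, following a two-hour ambient incubation.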
PLK1 PBD block: blocks phosphopeptide binding to human PLK1 polo-box domain; Potency, µM, actives largely listed as inhibitors; Plk1 PBD binding of FITC phosphopeptide, fluorescence polarization; P53350; 2.8% of 360,000 active; note: series mostly up to about 57 µM; nearly all actives have a fitted effect of over 65% in size
TDP1 block: TDP1 (human) enzyme inhibition; 0.28% of 350,000 active; recombinant TDP1, AlphaScreen DNA substrate cleavage; AID 485290; Potency, µM (top dose mostly 130 µM), actives largely listed as inhibitors; Q9NUW8; note: nearly all actives have a fitted effect of over 40% in size
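Steps: enzyme plus compound, 15 min RT; add biotin/phosphotyrosine-FITC oligonucleotide (15 nM final), react 5 min; add donor/acceptor beads (10 ug/ml final), 10 min; read AlphaScreen. Tdp1 at 1 nM final.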
GCN5L2 inh: inhibitors of human GCN5L2 histone acetyltransferase; Q92830; GCN5L2 HAT assay, ThioGlo1 CoA-SH fluorescence; Potency, µM (series often up to 58.9 µM), most hits filed as inhibitors; 0.21% of 390,000 active; AID 504327
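GCN5L2 (20nM final) in 50mM HEPES, 0.1mM EDTA pH 7.5, 0.01% Tween-20 was preincubated 15 min at room temperature with compound, then given ThioGlo1 (50uM), H3(1-25) peptide (75uM) and acetyl-CoA (70uM); CoA-thiol fluorescence (Ex340/Em540) was read at 0 and 20 min.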
TDP1 cell CPT: DT40-hTDP1 cell growth loss with CPT | chicken DT40 Tdp1-/-;hTDP1 cells + 20 nM CPT, ATP luminescence, 48 h | Potency, µM (top dose mostly 46.2 µM), hits mostly inhibitors | 12% of 420,000 active | AID 686979; note: nearly all actives have a fitted effect of over 55% in size
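Chicken DT40 Tdp1-/- cells stably complemented with human TDP1 were seeded at 400 cells/well in medium containing 20 nM camptothecin, exposed to pin-transferred compounds, and grown at 37 °C for at least 48 hr. Viability was read as ATP luminescence.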
TDP1 cell noCPT: qHTS for Inhibitors of human tyrosyl-DNA phosphodiesterase 1 (TDP1): qHTS in cells in absence of CPT; DT40 Tdp1-/- hTDP1 cells, no CPT, ATP luminescence, 48 h; Potency, µM (top dose mostly 46.2 µM), actives largely listed as inhibitors; 15% of 420,000 active; note: nearly all actives have a fitted effect of over 55% in size
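Growth kinetics read by CellTiter-Glo luminescence after ≥48 hr at 37 °C. Cells: DT40 Tdp1-/- stably carrying human TDP1, 400 per well, compound exposure in the absence of CPT (DMSO vehicle).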
Large screens that a line does not name were inactive. Calls come from the whole dose curve; as a rule, active = well fitted curve in the direction sought with a large enough effect; inconclusive = small, poorly fitted or top-dose-only effect, or another doubt; inactive = no such curve, though single readings can be large; an effect the other way counts as inactive or inconclusive.

CCC(=O)N1CCc2cc(S(=O)(=O)NCCC(=O)NCc3ccc(C)cc3)ccc21	TDP1 cell CPT 21µM, TDP1 cell noCPT inconclusive (no result: PLK1 PBD block)
CCOc1ccc(NC(=O)CC2C(=O)N(c3ccc(Cl)cc3)C(=O)N2Cc2cccs2)cc1 (centres undefined)	TDP1 cell CPT inconclusive, TDP1 cell noCPT 13µM (no result: PLK1 PBD block)
CC1(C(=O)NS(=O)(=O)c2ccc(Cl)s2)CCN1C(=O)c1ccc(C2CCCCC2)cc1 (centres undefined)	none (no result: VDR inhibitor, TDP1 block, GCN5L2 inh)
Cc1ccc2nc(-c3ccc(Cl)c(NC(=O)c4ccc5c(c4)OCCO5)c3)oc2c1	none (no result: PLK1 PBD block, TDP1 cell CPT, TDP1 cell noCPT)
CC1(C(=O)NNC(=O)c2cccc([N+](=O)[O-])c2)CC1(Br)Br (centres undefined)	none
COc1ccc(C(C)(O)c2nc(-c3ccc(S(C)(=O)=O)cc3)cs2)cc1 (centres undefined)	TDP1 cell CPT inconclusive, TDP1 cell noCPT 23µM (no result: VDR inhibitor, TDP1 block, GCN5L2 inh)
COc1cccc(CNC(=O)c2ccc(-c3nc(COc4ccccc4)c(C)o3)cc2)c1	TDP1 cell CPT 15µM, TDP1 cell noCPT 9.2µM (no result: PLK1 PBD block)
Cc1ccc(NC2=C(c3ccc(C(F)(F)F)cc3)C(=O)c3ccccc32)cc1C	TDP1 cell CPT 21µM, TDP1 cell noCPT inconclusive (no result: PLK1 PBD block)
NNC(=O)c1c[nH]c2ccc(OCc3ccccc3)cc12	none (no result: TDP1 block, GCN5L2 inh)
COC(=O)Cc1c(C)c2ccc(OC3CCCCC3=O)cc2oc1=O (centres undefined)	none (no result: TDP1 block)
Cc1cc(C)cc(NC(=O)NCc2c(-c3ccccc3)noc2C)c1	none
CN(C)Cc1ccccc1-c1cncnc1Nc1ccccc1	TDP1 cell CPT inconclusive (no result: PLK1 PBD block, TDP1 block)
COc1ccc(-c2nc3ccccc3n3c(-c4cccc(C)c4)c4c(=O)n(C)c(=O)n(C)c4c23)cc1	TDP1 cell CPT 18µM (no result: PLK1 PBD block)
O=C(Nc1ccccc1)c1cccc2c(-c3cccnc3)coc12	TDP1 cell CPT 21µM, TDP1 cell noCPT 15µM (no result: VDR inhibitor, TDP1 block, GCN5L2 inh)
CCOc1cc(-c2nn3cnnc3s2)cc(OCC)c1OCC	VDR inhibitor inconclusive, PLK1 PBD block 3.8µM, TDP1 cell CPT inconclusive, TDP1 cell noCPT inconclusive
O=C(Nc1ccccc1C(=O)N/N=C/c1ccncc1)c1ccccc1	TDP1 cell CPT inconclusive, TDP1 cell noCPT 20.6µM
CC(=O)c1nnn(-c2nc(N)nc(N(c3ccccc3)c3ccccc3)n2)c1C	TDP1 cell CPT 29µM, TDP1 cell noCPT 15µM
COc1ccc2c(Sc3ccccc3)c(C(=O)NCCc3ccc(Cl)cc3)[nH]c2c1	TDP1 cell CPT inconclusive, TDP1 cell noCPT inconclusive (no result: PLK1 PBD block)
Cc1coc2cc3oc(=O)c(CC(=O)NCc4ccc(F)cc4)c(C)c3cc12	TDP1 cell CPT 6.5µM, TDP1 cell noCPT 5.8µM (no result: PLK1 PBD block)
CCCC(=O)NC(c1ccc(C)cc1)c1ccc2cccnc2c1O (centres undefined)	TDP1 cell CPT 2.3µM, TDP1 cell noCPT 1.2µM
Cc1ccc(NS(=O)(=O)c2cc3c(cc2-c2cn[nH]c2)NC(=O)CO3)cc1C	none (no result: VDR inhibitor, PLK1 PBD block, GCN5L2 inh, TDP1 cell CPT, TDP1 cell noCPT)
Cc1nc2ccn(Cc3ccccc3)c(=O)c2cc1C(=O)N1CCN(c2ccccc2F)CC1	TDP1 cell CPT inconclusive, TDP1 cell noCPT inconclusive (no result: PLK1 PBD block)
CC(C1CC1)N(Cc1ccccc1)C(=S)Nc1ccccc1 (centres undefined)	TDP1 cell CPT 15µM, TDP1 cell noCPT 23µM
COc1cccc(-c2cncnc2NCCN2CCOCC2)c1	VDR inhibitor inconclusive, TDP1 cell CPT 0.82µM, TDP1 cell noCPT 2.91µM (no result: PLK1 PBD block, TDP1 block)
CC(=O)Nc1ccccc1-c1nc2ccc(C(=O)N3CCN(c4ccccc4)CC3)cc2[nH]c1=O	none
CCOc1[nH]n(-c2ccccc2)c(=O)c1C=Nc1ccccc1	TDP1 cell CPT 6.51µM, TDP1 cell noCPT 5.8µM
Cc1ccccc1NS(=O)(=O)c1ccc(C(=O)NCc2ccccc2CN2CCCC2)cc1	TDP1 cell CPT inconclusive, TDP1 cell noCPT 23µM (no result: VDR inhibitor, TDP1 block, GCN5L2 inh)
CCOC(=O)c1ccc(NC(=O)C2=C(C)Nc3nc(SCc4ccc(Cl)cc4)nn3C2c2ccc(C)cc2)cc1 (centres undefined)	none (no result: PLK1 PBD block)
COc1ccc(-c2csc(C(C)(NC(C)=O)c3ccccc3)n2)cn1 (centres undefined)	TDP1 cell CPT inconclusive, TDP1 cell noCPT inconclusive (no result: VDR inhibitor, TDP1 block, GCN5L2 inh)
O=C(NCCc1ccccc1)c1cnc2sc(N3CCCCC3)nn2c1=O	TDP1 cell CPT 8.2µM, TDP1 cell noCPT 21µM (no result: PLK1 PBD block)
O=C(COC(=O)C12CC3CC(CC(O)(C3)C1)C2)Nc1ccc(Cl)c(S(=O)(=O)N2CCOCC2)c1	TDP1 cell CPT 29µM, TDP1 cell noCPT inconclusive
COc1ccc(C(=O)NNC(=O)C(=O)Nc2cccc3ccccc23)cc1	TDP1 cell CPT inconclusive, TDP1 cell noCPT inconclusive
c1ccc2c(N3CCNCC3)nc(-c3ccc4c(c3)OCO4)nc2c1	TDP1 cell CPT inconclusive, TDP1 cell noCPT 21µM (no result: PLK1 PBD block)
N#CCC(=O)N/N=C/c1cc(-c2ccccc2)n(-c2ccc(Cl)cc2)c1-c1ccccc1	TDP1 cell CPT inconclusive, TDP1 cell noCPT inconclusive
O=C(CSc1ncc(-c2ccccc2)n1C1CCCC1)N1CCc2ccccc21	TDP1 cell CPT 23µM, TDP1 cell noCPT 21µM
C#CCOc1nc(C)cc(C)c1S(=O)(=O)c1ccccc1C	none
CCC(Cc1ccccc1)NC(=O)c1cccc(Nc2nc3ccccc3nc2-n2nc(C)cc2C)c1 (centres undefined)	none (no result: PLK1 PBD block)
O=S(=O)(NCCc1nnc2ccc(SCc3cccc(Cl)c3)nn12)c1ccccc1	TDP1 cell CPT 14.6µM, TDP1 cell noCPT 18.4µM (no result: PLK1 PBD block)
CC(C)c1ccc(NC(=O)CSC2=Nc3ccccc3C3=NC(CCC(=O)NCc4cccs4)C(=O)N23)cc1 (centres undefined)	TDP1 cell CPT 23µM, TDP1 cell noCPT 26µM (no result: PLK1 PBD block)
O=C(N1CCN(c2ccccc2F)CC1)C1(c2cccs2)CCOCC1	TDP1 cell CPT inconclusive, TDP1 cell noCPT 18.4µM
Cc1ccc(NC(=O)c2ccc(S(=O)(=O)NCC3CCCO3)cc2)cc1 (centres undefined)	none
COC(=O)c1ccc2c(c1)N(CC(=O)Nc1cccc(C(F)(F)F)c1)C(=O)c1ccccc1S2	none (no result: PLK1 PBD block, TDP1 cell CPT, TDP1 cell noCPT)
Cc1coc2cc3oc(=O)c(CCC(=O)NCc4ccc(Cl)cc4)c(C)c3cc12	TDP1 cell CPT 10µM, TDP1 cell noCPT 26µM (no result: PLK1 PBD block)
O=C(Nc1ncccc1O)c1ccc(NS(=O)(=O)c2ccc3[nH]c(=O)[nH]c3c2)cc1	TDP1 cell CPT inconclusive, TDP1 cell noCPT inconclusive
O=C(NC(=S)NNS(=O)(=O)c1ccccc1)c1ccccc1[N+](=O)[O-]	none
CCCCN(C=O)c1c(CC)nc2c(OCc3ccccc3C)cccn12	TDP1 cell CPT 15µM, TDP1 cell noCPT inconclusive (no result: VDR inhibitor, TDP1 block, GCN5L2 inh)
C[C@H]1CN([C@@H](C)CO)S(=O)(=O)c2ccc(C#CC(C)(C)O)cc2O[C@H]1CN(C)Cc1ccccc1	TDP1 cell CPT 18µM, TDP1 cell noCPT 23µM (no result: VDR inhibitor, TDP1 block, GCN5L2 inh)
CCn1c(SCC(=O)Nc2cc(OC)ccc2OC)nc2c(c1=O)SCC2	TDP1 cell CPT inconclusive, TDP1 cell noCPT 26µM
COc1ccc(CNS(=O)(=O)c2ccc(F)cc2Br)cc1	none (no result: TDP1 block, GCN5L2 inh)
